Experimental data from PubChem BioAssay (NCI).
The panel holds about 79,000 compounds, 15% with a hit somewhere; the sample as a whole holds those more often. Calls of active or inactive are those of the source. Cut-off read from the data, not from the text of the source: active = growth inhibition above about 70%; inactive = the rest.

Tests used:
[1] = NCI Yeast Anticancer Drug Screen. Data for the rad52 strain (AID 147);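 note: 0% = growth of vehicle-treated control cultures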; settings: S. cerevisiae rad52 mutant growth inhibition, stronger effect = higher value
Summary of the method: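 Genetically altered yeast (DNA damage repair defect) treated with compound; inhibition calculated relative to vehicle.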

[2] = NCI Yeast Anticancer Drug Screen. Data for the wt1 strain (AID 149);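 note: 0% = growth of vehicle-treated wt1 cultures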; settings: S. cerevisiae wt1 strain (SPY 50644) growth inhibition, stronger effect = higher value
Summary of the method: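 Each compound is tested on wt1 yeast and the loss of growth versus vehicle gives the inhibition value.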

[3] = NCI Yeast Anticancer Drug Screen. Data for the rad50EPP+ strain (AID 151);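 note: 0% = growth of vehicle-treated control cultures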; settings: S. cerevisiae rad50 mutant strain, stronger effect = higher value
Summary of the method: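 Strain rad50EPP+; compound exposure; % growth inhibition vs vehicle.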

[4] = NCI Yeast Anticancer Drug Screen. Data for the mgt1 strain (AID 153); settings: S. cerevisiae mgt1 mutant growth inhibition, stronger effect = higher value
Summary of the method: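 Read-out: yeast growth inhibition vs vehicle control. Strain mgt1, drawn from a panel altered in DNA damage repair or cell cycle control.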

[5] = NCI Yeast Anticancer Drug Screen. Data for the rad50 strain (AID 155);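 note: 0% = growth of vehicle-only cultures of the same strain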; settings: S. cerevisiae rad50 strain growth inhibition, stronger effect = higher value
Summary of the method: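 Vehicle-treated cultures provide the reference for the growth inhibition reported for compound-exposed, repair-deficient yeast.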

[6] = NCI Yeast Anticancer Drug Screen. Data for the mec2-1 strain (AID 157); settings: S. cerevisiae mec2-1 strain, stronger effect = higher value
Summary of the method: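 Cells of the genetically defined mec2-1 yeast strain are incubated with test compound. Inhibition of growth is calculated against vehicle-treated controls.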

[7] = NCI Yeast Anticancer Drug Screen. Data for the rad14 strain (AID 159);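 note: 0% = growth of vehicle-treated control cultures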; settings: S. cerevisiae rad14 strain growth inhibition, stronger effect = higher value
Summary of the method: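 Inhibition of growth is reported for a repair-deficient yeast mutant following compound treatment, calculated relative to cultures that received vehicle.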

[8] = NCI Yeast Anticancer Drug Screen. Data for the sgs1 mgt1 strain (AID 161);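 note: 0% = growth of cultures given vehicle only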; settings: S. cerevisiae sgs1 mgt1 strain, stronger effect = higher value
Summary of the method: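 Mutant yeast exposed to compound; growth scored against vehicle-only wells.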

[9] = NCI Yeast Anticancer Drug Screen. Data for the CLN2oe strain (AID 163);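 note: 0% = growth of vehicle-only control cultures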; settings: S. cerevisiae CLN2oe strain, stronger effect = higher value
Summary of the method: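 Strain altered in cell-cycle control, incubated with compound; growth compared to solvent-treated controls.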

[10] = NCI Yeast Anticancer Drug Screen. Data for the cln2 rad14 strain (AID 165);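 note: 0% = growth equal to vehicle treated cultures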; settings: S. cerevisiae cln2 rad14 strain, stronger effect = higher value
Summary of the method: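 The screen exposed genetically defined yeast (cln2 rad14) to test compounds and scored growth inhibition relative to vehicle-treated controls.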

[11] = NCI Yeast Anticancer Drug Screen. Data for the bub3 strain (AID 167); settings: S. cerevisiae bub3 mutant strain, stronger effect = higher value
Summary of the method: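 Mutant yeast screening strain plus compound; vehicle-treated cultures serve as the 0% inhibition reference.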

[12] = NCI Yeast Anticancer Drug Screen. Data for the wt2 strain (AID 169); settings: S. cerevisiae wt2 strain growth inhibition, stronger effect = higher value
Summary of the method: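 Steps: yeast strain treated with compound; growth recorded; inhibition calculated relative to cultures given vehicle alone.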

[13] = NCI Yeast Anticancer Drug Screen. Data for the mlh1 strain (AID 171);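 note: 0% = growth of vehicle-treated control cultures of the same strain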; settings: S. cerevisiae mlh1 strain growth inhibition, stronger effect = higher value
Summary of the method: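 Yeast screen: mutant strain plus compound, growth scored against vehicle control wells.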

[14] = NCI Yeast Anticancer Drug Screen. Data for the sgs1 strain (AID 173);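 note: 0% = growth of vehicle-only control cultures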; settings: S. cerevisiae sgs1 mutant, stronger effect = higher value
Summary of the method: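 Inhibition of yeast growth served as the measure. The mutant strain was treated with each compound, and growth was normalised to cultures receiving vehicle alone.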

[15] = NCI Yeast Anticancer Drug Screen. Data for the mlh1 rad18 strain (AID 175); settings: S. cerevisiae mlh1 rad18 strain growth inhibition, stronger effect = higher value
Summary of the method: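 Compound-treated yeast growth, normalised to vehicle controls. Strain bears defined DNA repair mutations.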

[16] = NCI Yeast Anticancer Drug Screen. Data for the rad18 strain (AID 177); settings: S. cerevisiae rad18 mutant growth inhibition, stronger effect = higher value
Summary of the method: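 Inhibition values reflect reduced yeast growth compared with vehicle-treated controls, using a strain engineered with a DNA damage repair defect.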

[17] = at 5.0 µM (retest, dose inferred, filed as 0.5)
[18] = at 50.0 µM (retest, dose inferred, filed as 5.0)

Measured: growth inhibition

CC(C)CCCC(C)C1CCC2C3CCC4=CC(=O)/C(=C\O)CC4(C)C3CCC12C (stereo unspecified)
inactive: [1]; at 1.2 µM 1% | [1]; at 3.7 µM 2% | [1]; at 11.0 µM 3% | [1]; at 33.0 µM 6% | [1]; at 100.0 µM 25% | [2]; at 1.2 µM 1% | [2]; at 3.7 µM 1% | [2]; at 11.0 µM 2% | [2]; at 33.0 µM 3% | [2]; at 100.0 µM 16% | [3]; at 1.2 µM 2% | [3]; at 3.7 µM -2% | [3]; at 11.0 µM -6% | [3]; at 33.0 µM -8% | [3]; at 100.0 µM -4% | [4]; at 1.2 µM -1% | [4]; at 3.7 µM 1% | [4]; at 11.0 µM 1% | [4]; at 33.0 µM 0% | [4]; at 100.0 µM 6% | [5]; at 1.2 µM 1% | [5]; at 3.7 µM 0% | [5]; [17] 5% | [5]; at 11.0 µM -2% | [5]; at 33.0 µM 0% | [5]; [18] 47% | [5]; at 50.0 µM 15.9% | [5]; at 100.0 µM 21% | [6]; at 1.2 µM -2% | [6]; at 3.7 µM -6% | [6]; [17] 3% | [6]; at 11.0 µM -7% | [6]; at 33.0 µM -2% | [6]; [18] 45% | [6]; at 50.0 µM 6.2% | [6]; at 100.0 µM 22% | [7]; at 1.2 µM 1% | [7]; at 3.7 µM 2% | [7]; at 11.0 µM 3% | [7]; at 33.0 µM 7% | [7]; at 100.0 µM 20% | [8]; [17] 7% | [8]; [18] 48% | [8]; at 50.0 µM 14.9% | [9]; at 1.2 µM -3% | [9]; at 3.7 µM -5% | [9]; at 11.0 µM -10% | [9]; at 33.0 µM -18% | [9]; at 100.0 µM 2% | [10]; [17] 0% | [10]; [18] 26% | [10]; at 50.0 µM 48.5% | [11]; at 1.2 µM 4% | [11]; at 3.7 µM -1% | [11]; [17] 6% | [11]; at 11.0 µM -10% | [11]; at 33.0 µM -9% | [11]; [18] 54% | [11]; at 50.0 µM 47.8% | [11]; at 100.0 µM 21% | [12]; at 1.2 µM 2% | [12]; at 3.7 µM 0% | [12]; at 11.0 µM 2% | [12]; at 33.0 µM 1% | [12]; at 100.0 µM 10% | [13]; at 1.2 µM -1% | [13]; at 3.7 µM -2% | [13]; at 11.0 µM -3% | [13]; at 33.0 µM -2% | [13]; at 100.0 µM 15% | [14]; at 1.2 µM 0% | [14]; at 3.7 µM -1% | [14]; at 11.0 µM -1% | [14]; at 33.0 µM 3% | [14]; at 100.0 µM 29% | [15]; [17] 2% | [15]; [18] 52% | [15]; at 50.0 µM 26.1% | [16]; at 1.2 µM 3% | [16]; at 3.7 µM 3% | [16]; at 11.0 µM 2% | [16]; at 33.0 µM 6% | [16]; at 100.0 µM 28%

CN(C)CCCCN1c2ccccc2Sc2ccc(N=[N+]=[N-])cc21
active: [1]; at 100.0 µM 99% | [2]; at 100.0 µM 99% | [3]; at 100.0 µM 80% | [4]; at 100.0 µM 99% | [5]; [17] 91% | [5]; [18] 99% | [5]; at 50.0 µM 84.2% | [5]; at 100.0 µM 98% | [6]; [18] 99% | [6]; at 50.0 µM 79.2% | [6]; at 100.0 µM 99% | [7]; at 100.0 µM 99% | [8]; [18] 99% | [8]; at 50.0 µM 90.5% | [9]; at 100.0 µM 98% | [10]; [18] 99% | [10]; at 50.0 µM 89.5% | [11]; [18] 98% | [11]; at 50.0 µM 72% | [11]; at 100.0 µM 98% | [12]; at 100.0 µM 99% | [13]; at 100.0 µM 99% | [14]; at 100.0 µM 99% | [15]; [18] 99% | [15]; at 50.0 µM 91.5% | [16]; at 100.0 µM 99%
inactive: [1]; at 1.2 µM 29% | [1]; at 3.7 µM 37% | [1]; at 11.0 µM 45% | [1]; at 33.0 µM 49% | [2]; at 1.2 µM 23% | [2]; at 3.7 µM 36% | [2]; at 11.0 µM 36% | [2]; at 33.0 µM 47% | [3]; at 1.2 µM 24% | [3]; at 3.7 µM 20% | [3]; at 11.0 µM 23% | [3]; at 33.0 µM 23% | [4]; at 1.2 µM 19% | [4]; at 3.7 µM 20% | [4]; at 11.0 µM 31% | [4]; at 33.0 µM 51% | [5]; at 1.2 µM 6% | [5]; at 3.7 µM 20% | [5]; at 11.0 µM 15% | [5]; at 33.0 µM 47% | [6]; at 1.2 µM 33% | [6]; at 3.7 µM 31% | [6]; [17] 33% | [6]; at 11.0 µM 36% | [6]; at 33.0 µM 42% | [7]; at 1.2 µM 0% | [7]; at 3.7 µM 8% | [7]; at 11.0 µM 19% | [7]; at 33.0 µM 55% | [8]; [17] -16% | [9]; at 1.2 µM 19% | [9]; at 3.7 µM 18% | [9]; at 11.0 µM 24% | [9]; at 33.0 µM 39% | [10]; [17] 8% | [11]; at 1.2 µM -8% | [11]; at 3.7 µM -10% | [11]; [17] 4% | [11]; at 11.0 µM -14% | [11]; at 33.0 µM 14% | [12]; at 1.2 µM -8% | [12]; at 3.7 µM -15% | [12]; at 11.0 µM -14% | [12]; at 33.0 µM 46% | [13]; at 1.2 µM 32% | [13]; at 3.7 µM 31% | [13]; at 11.0 µM 35% | [13]; at 33.0 µM 57% | [14]; at 1.2 µM 10% | [14]; at 3.7 µM 42% | [14]; at 11.0 µM 43% | [14]; at 33.0 µM 67% | [15]; [17] 23% | [16]; at 1.2 µM 10% | [16]; at 3.7 µM 14% | [16]; at 11.0 µM 24% | [16]; at 33.0 µM 57%
